What all share (settings): mRNA level, 48 h; actives raise or lower the signal
Read-out in assay [1]: Glutathione S-Transferase (GSTA2), GSTA2 (gene 2939)
Kind of assay: LTEA_HepaRG_GSTA2: Life Technologies and Expression Analysis (LTEA) Assay for Glutathione S-Transferase (GSTA2) using HepaRG (AID 2283497). Put shortly:
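qRT-PCR readout of GSTA2 transcript, normalized to three housekeeping genes, fitted bidirectionally against 0.5% DMSO baseline. Differentiated HepaRG cells received compound for 48 h at 8 concentrations (top 100 uM, half-log steps).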

Read-out in assay [2]: Glutamate-cysteine ligase catalytic (GCLC), GCLC (gene 2729)
Briefly: LTEA_HepaRG_GCLC: Life Technologies and Expression Analysis (LTEA) Assay for Glutamate-cysteine ligase catalytic (GCLC) using HepaRG (AID 2283498). The gist of the method: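 HepaRG, 48 h exposure, 8-pt half-log series from 100 uM, 0.5% DMSO vehicle; TaqMan qRT-PCR for GCLC mRNA, housekeeping-normalized; bidirectional curve fit vs DMSO baseline.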

Read-out in assay [3]: growth arrest and DNA damage 45 (GADD45G), GADD45G (gene 10912)
Kind of assay: LTEA_HepaRG_GADD45G: Life Technologies and Expression Analysis (LTEA) Assay for growth arrest and DNA damage 45 (GADD45G) using HepaRG (AID 2283499). Put shortly: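 Gain or loss of GADD45G mRNA, quantified by TaqMan qRT-PCR against three housekeeping genes, is fitted in both directions relative to 0.5% DMSO. Human HepaRG cultures receive test chemical for 48 h at up to 100 uM.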

Read-out in assay [4]: Glutathione S-transferase M3 (GSTM3), GSTM3 (gene 2947)
Briefly: LTEA_HepaRG_GSTM3: Life Technologies and Expression Analysis (LTEA) Assay for Glutathione S-transferase M3 (GSTM3) using HepaRG (AID 2283501). The gist of the method: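 HepaRG, plated 48 h, then serum-free induction medium; test chemical 48 h, duplicate; 100 uM top, half-log x8, 0.5% DMSO. Read-out: GSTM3 mRNA (TaqMan qRT-PCR, Fluidigm array). Bidirectional fit vs DMSO.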

Read-out in assay [5]: Heat shock 70 kDa protein 1 (HSPA1A), gene 3303
Kind of assay: LTEA_HepaRG_HSPA1A: Life Technologies and Expression Analysis (LTEA) Assay for Heat shock 70 kDa protein 1 (HSPA1A) using HepaRG (AID 2283502). Put shortly: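 HepaRG, 48 h exposure, 8-pt half-log CRC from 100 uM in 0.5% DMSO, duplicates. Readout: TaqMan qRT-PCR of HSPA1A mRNA, housekeeping-normalized (ACTB/GAPDH/POLR2A). Bidirectional fit vs 0.5% DMSO baseline.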

Read-out in assay [6]: Hypoxia-inducible factor 1-alpha (Homo sapiens) (UniProt Q16665)
Briefly: LTEA_HepaRG_HIF1A: Life Technologies and Expression Analysis (LTEA) Assay for Hypoxia-inducible factor 1 (HIF1A) Trancription factor using HepaRG (AID 2283503). The gist of the method:
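Gain- or loss-of-signal HIF1A mRNA changes are fitted against a DMSO baseline. HepaRG cultures receive eight concentrations, highest 100 uM, for 48 h in serum-free induction medium with 0.5% DMSO.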

Read-out in assay [7]: 3-Hydroxy-3-Methylglutaryl-CoA Synthase 2 (HMGCS2), HMGCS2 (gene 3158)
Briefly: LTEA_HepaRG_HMGCS2: Life Technologies and Expression Analysis (LTEA) Assay for 3-Hydroxy-3-Methylglutaryl-CoA Synthase 2 (HMGCS2) using HepaRG (AID 2283504). Put shortly: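 HepaRG, plated 48 h then switched to serum-free induction media; cmpd 8-pt, max 100 uM, 1/2-log, 0.5% DMSO, n=2, 48 h. HMGCS2 mRNA by Fluidigm TaqMan qRT-PCR, ACTB/GAPDH/POLR2A norm; bidirectional fit vs DMSO.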

Read-out in assay [8]: HGF (gene 3082)
Kind of assay: LTEA_HepaRG_HGF: Life Technologies and Expression Analysis (LTEA) Assay for Hepatocyte Growth Facto (HGF) using HepaRG (AID 2283505). Put shortly:
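Read-out is HGF transcript level by qRT-PCR, normalized to three housekeeping genes, fitted bidirectionally against 0.5% DMSO vehicle. Human HepaRG cells received test chemicals for 48 h at up to 100 uM.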

Read-out in assay [9]: Insulin Like Growth Factor 1 (IGF1), IGF1 (gene 3479)
Briefly: LTEA_HepaRG_IGF1: Life Technologies and Expression Analysis (LTEA) Assay for Insulin Like Growth Factor 1 (IGF1) using HepaRG (AID 2283506). Put shortly:
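qRT-PCR readout of IGF1 mRNA, normalized to three housekeeping genes, after 48 h chemical exposure of HepaRG cells. Concentrations: 8-point half-log series, top 100 uM, 0.5% DMSO vehicle. Gain or loss fitted against DMSO baseline.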

Read-out in assay [10]: Intercellular Adhesion Molecule 1 (ICAM1), ICAM1 (gene 3383)
Briefly: LTEA_HepaRG_ICAM1: Life Technologies and Expression Analysis (LTEA) Assay for Intercellular Adhesion Molecule 1 (ICAM1) using HepaRG (AID 2283507). Put shortly: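 Readout is qRT-PCR mRNA level, normalized to three housekeeping genes and fitted bidirectionally against 0.5% DMSO vehicle. Human HepaRG cultures received compound for 48 h, top concentration 100 uM with half-log dilutions.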

Read-out in assay [11]: Insulin-like growth factor-binding protein 1 (IGFBP1), IGFBP1 (gene 3484)
Kind of assay: LTEA_HepaRG_IGFBP1: Life Technologies and Expression Analysis (LTEA) Assay for Insulin-like growth factor-binding protein 1 (IGFBP1) using HepaRG (AID 2283508). The gist of the method:
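Thawed HepaRG cells are plated for 48 h, switched to serum-free induction medium, then dosed in duplicate for another 48 h (100 uM top, half-log steps). Lysates in RLT go to qRT-PCR, and gain or loss of signal is fitted relative to vehicle.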

Read-out in assay [12]: Interleukin 6 (IL6), IL6 (gene 3569)
Briefly: LTEA_HepaRG_IL6: Life Technologies and Expression Analysis (LTEA) Assay for Interleukin 6 (IL6) using HepaRG (AID 2283509). Put shortly: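 qRT-PCR read-out of IL6 transcript, normalized to three housekeeping genes, after 48 h chemical exposure of HepaRG cells; 8-point half-log series, top 100 uM, 0.5% DMSO vehicle. Bidirectional curve fitting against DMSO baseline.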

Read-out in assay [13]: Interleukin 6 Receptor (IL6R), IL6R (gene 3570)
Briefly: LTEA_HepaRG_IL6R: Life Technologies and Expression Analysis (LTEA) Assay for Interleukin 6 Receptor (IL6R) using HepaRG (AID 2283510). The gist of the method: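 HepaRG, 48 h exposure, 8-pt half-log series, top 100 uM, 0.5% DMSO vehicle, duplicates. Read-out: TaqMan qRT-PCR of IL6R transcript, housekeeping-gene normalized. Gain or loss fitted relative to DMSO baseline.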

Read-out in assay [14]: Potassium channel subfamily K member 1 (KCNK1), KCNK1 (gene 3775)
Kind of assay: LTEA_HepaRG_KCNK1: Life Technologies and Expression Analysis (LTEA) Assay for Potassium channel subfamily K member 1 (KCNK1) using HepaRG (AID 2283511). The gist of the method: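 HepaRG, 48 h exposure, 8-pt half-log series top 100 uM, 0.5% DMSO vehicle, duplicates. Readout: KCNK1 transcript by qRT-PCR (Fluidigm array), housekeeping-normalized; bidirectional curve fit relative to DMSO baseline.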

Read-out in assay [15]: Keratin 19 (KRT19), KRT19 (gene 3880)
Briefly: LTEA_HepaRG_KRT19: Life Technologies and Expression Analysis (LTEA) Assay for Keratin 19 (KRT19) using HepaRG (AID 2283512). Put shortly:
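KRT19 transcript levels, measured by Fluidigm qRT-PCR against three housekeeping genes, are fitted for gain or loss of signal relative to DMSO. Human HepaRG cells receive test chemicals (top 100 uM, half-log steps, 0.5% DMSO) for 48 hours.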

Read-out in assay [16]: JUN Transcription Factor, JUN (gene 3725)
Kind of assay: LTEA_HepaRG_JUN: Life Technologies and Expression Analysis (LTEA) Assay for JUN Transcription Factor using HepaRG (AID 2283513). Put shortly: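 HepaRG, 48 h exposure, 8-pt half-log series top 100 uM, 0.5% DMSO, duplicate. JUN mRNA by qRT-PCR (Fluidigm), housekeeping-normalized (ACTB/GAPDH/POLR2A); bidirectional curve fit vs DMSO baseline.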

Read-out in assay [17]: Lipase C (LIPC), LIPC (gene 3990)
Kind of assay: LTEA_HepaRG_LIPC: Life Technologies and Expression Analysis (LTEA) Assay for Lipase C (LIPC) using HepaRG (AID 2283514). The gist of the method: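 HepaRG, 48 h exposure, 8-pt half-log series from 100 uM in 0.5% DMSO, duplicates. Readout: LIPC mRNA by Fluidigm qRT-PCR, housekeeping-normalized (ACTB/GAPDH/POLR2A). Gain or loss fitted bidirectionally against DMSO baseline.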

Read-out in assay [18]: Lipoprotein lipase (LPL), LPL (gene 4023)
Briefly: LTEA_HepaRG_LPL: Life Technologies and Expression Analysis (LTEA) Assay for Lipoprotein lipase (LPL) using HepaRG (AID 2283515). The gist of the method:
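HepaRG, 48 h exposure, 8-pt half-log dilutions from 100 uM, 0.5% DMSO vehicle, duplicates; qRT-PCR (Fluidigm array) of LPL mRNA vs housekeeping genes; bidirectional curve fit relative to DMSO baseline.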

Read-out in assay [19]: MicroRNA 122 (MIR122), gene 406906
Kind of assay: LTEA_HepaRG_MIR122: Life Technologies and Expression Analysis (LTEA) Assay for MicroRNA 122 (MIR122) using HepaRG (AID 2283516). Further: the transcript read is the microRNA miR-122. Put shortly:
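qRT-PCR read-out (TaqMan, Fluidigm array), normalized to three housekeeping genes; HepaRG cells dosed 48 h at 8 concentrations up to 100 uM in 0.5% DMSO, duplicate; gain or loss fitted against DMSO baseline.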

Read-out in assay [20]: Glutamate-cysteine ligase regulatory (GCLM), GCLM (gene 2730)
Briefly: LTEA_HepaRG_GCLM: Life Technologies and Expression Analysis (LTEA) Assay for Glutamate-cysteine ligase regulatory (GCLM) using HepaRG (AID 2283500). Put shortly:
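HepaRG, 48 h dosing, 100 uM top, half-log x8, 0.5% DMSO vehicle. Readout: GCLM mRNA by TaqMan qRT-PCR, housekeeping-normalized (ACTB/GAPDH/POLR2A). Curves fit bidirectionally vs DMSO baseline.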

Active and inactive are the calls of the source. How the source made its calls: active means hit-call score of the fitted dose curve at least 0.9, where 1 is the maximum; inactive means score below 0.9.

Hypoxia-inducible factor 1-alpha (Homo sapiens), sequence (Q16665 whole entry, looked up): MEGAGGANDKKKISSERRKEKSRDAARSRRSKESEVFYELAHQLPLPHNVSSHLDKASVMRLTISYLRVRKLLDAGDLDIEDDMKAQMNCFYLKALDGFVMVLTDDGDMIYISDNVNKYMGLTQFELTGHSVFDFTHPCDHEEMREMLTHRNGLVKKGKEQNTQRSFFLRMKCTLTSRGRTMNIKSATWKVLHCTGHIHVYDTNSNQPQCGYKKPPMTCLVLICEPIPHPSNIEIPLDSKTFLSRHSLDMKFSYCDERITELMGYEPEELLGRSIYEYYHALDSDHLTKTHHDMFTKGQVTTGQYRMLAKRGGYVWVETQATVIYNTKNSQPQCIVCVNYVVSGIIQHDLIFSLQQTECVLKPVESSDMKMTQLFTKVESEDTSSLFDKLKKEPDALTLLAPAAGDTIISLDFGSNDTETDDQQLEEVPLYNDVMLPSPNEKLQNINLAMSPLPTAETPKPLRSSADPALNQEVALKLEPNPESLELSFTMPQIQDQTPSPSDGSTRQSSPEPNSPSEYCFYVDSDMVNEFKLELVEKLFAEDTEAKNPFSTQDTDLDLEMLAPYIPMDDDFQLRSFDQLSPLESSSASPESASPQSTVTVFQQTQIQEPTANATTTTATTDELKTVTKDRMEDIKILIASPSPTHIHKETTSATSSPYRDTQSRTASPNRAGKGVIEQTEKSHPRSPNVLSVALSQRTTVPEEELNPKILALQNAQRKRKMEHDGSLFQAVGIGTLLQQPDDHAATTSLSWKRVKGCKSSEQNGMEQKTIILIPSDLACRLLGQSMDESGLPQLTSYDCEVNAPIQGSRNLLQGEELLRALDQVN

In the case of `CCCCOC(=O)CCCCC(=O)OCCCC`, the molecule was called inactive in assay [1], in assay [2], in assay [3], in assay [4], in [5] and in [6]. Moreover, the molecule was classed as inactive in assay [7], in [8], in assay [9], in [10], in [11] and in [12]. Also, the molecule was classed as inactive in assay [13], in [14], in assay [15], in assay [16], in [17] and in assay [18]. Also, in assay [19], the result was inactive.
For the molecule `COc1ccc(OC(F)(F)F)cc1CN[C@H]1CCCN[C@H]1c1ccccc1`, the AC50 in [1] was 5.08 µM (active); in assay [2], 90.1 µM (active); in assay [5], 73.3 µM (active); in [7], 78.8 µM (active); in assay [10], 75.7 µM (active); in assay [11], 71.7 µM (active). Moreover, the AC50 in assay [12] was 82.9 µM (active); in [14], 79.1 µM (active); in assay [16] it was 78.9 µM (active); in [18], 82.9 µM (active). Also, the outcome in assay [3], in assay [4], in assay [6], in assay [8], in [9] and in assay [13] was inactive. For the same molecule, the result in assay [15], in assay [17] and in assay [19] was inactive.
In the case of `CCCCC(CC)CO` (configuration not stated), the molecule was classed as inactive in assay [1], in [2], in [3], in [20], in assay [5] and in [6]. Moreover, the outcome in assay [7], in [8], in [9], in [10], in [11] and in assay [12] was inactive. Further, the result in assay [13], in assay [14], in [15], in [16], in [17] and in assay [18] was inactive. In addition, the call in assay [19] was inactive.

The record behind these values is PubChem BioAssay (EPA / NIEHS).
